A selection: hits, their analogues and other compounds. The true share with any hit is near 10%.
Insulin prom inh: TRM-6 insulin promoter activity inhibition; TRM-6 cells (human fetal islet line), insulin promoter-eGFP reporter, imaging; reporter expression induced with tamoxifen; inhibition, % at 2 µM; hit rate 0.9% among 130,000;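 active means inhibition above the mean plus 3 SD, with well images judged a real hit on visual review, cut at about 60% in these data, passing the limit was not always enough; inconclusive means inhibition over the cutoff but images rejected on review; inactive means inhibition not above the cutoff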
p97 ATPase inh: human p97 ATPase inhibition; P55072; recombinant p97 ATPase, Kinase-Glo ATP luminescence, 3 h; inhibition, % at 8 µM; hit rate 0.42% among 220,000; AID 1481; in the data active means inhibition above about 15%;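 further: 0% = DMSO vehicle and 100% = wells lacking enzyme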
bCat KO growth: beta-catenin-lacking colon tumor cell growth suppression; hit rate 1.5% among 140,000; viability, % at 10 µM; HCT116 beta-catenin knockout viability, CellTiter-Glo, 60 h; active compounds read low; AID 818;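 active means viability at or under a set limit, the compound median less 4 SD, cut at about 6% in these data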;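 further: 0% = Hyamine 1622 control at 20 µM and 100% = untreated cell control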
HCT116 PTEN-null: growth suppressors of cells with PTEN tumor suppressor deletion; HCT116 PTEN-null viability, CellTiter-Glo, 60 h; active compounds read low; viability, % at 10 µM; hit rate 1.2% among 140,000;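 active means viability at or below a set limit, 4 SD under the median of all tested compounds, cut at about 3.7% in these data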;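 further: PTEN knockout HCT116 line with beta catenin targeted HCT116 as companion control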
ROMK mod: modulates human ROMK potassium channel activity | AID 1918 | hit rate 2% among 130,000 | Tet-inducible ROMK, thallium flux fluorescence; actives lie on both sides | B-score at 10 µM | P48048;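 active means signal ratio slope over the read window, or its plate-corrected B-score, at least 3 SD from the plate mean, either direction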;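 further: B-score of the F/F0 ratio slope over 7 to 12 s after thallium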
Target sequence (P48048 whole entry, looked up): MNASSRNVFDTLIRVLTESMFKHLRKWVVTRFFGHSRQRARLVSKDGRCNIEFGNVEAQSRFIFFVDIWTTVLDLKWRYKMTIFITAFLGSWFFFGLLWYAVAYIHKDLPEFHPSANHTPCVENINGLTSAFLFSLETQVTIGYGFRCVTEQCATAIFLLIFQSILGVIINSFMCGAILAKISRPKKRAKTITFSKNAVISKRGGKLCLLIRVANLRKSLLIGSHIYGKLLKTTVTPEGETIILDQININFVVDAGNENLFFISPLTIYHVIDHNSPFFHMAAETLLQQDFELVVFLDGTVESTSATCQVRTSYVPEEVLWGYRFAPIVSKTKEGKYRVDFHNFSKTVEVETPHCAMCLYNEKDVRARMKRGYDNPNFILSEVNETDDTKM
Lmaj promast: inhibitors of Leishmania major promastigote growth; Leishmania major promastigotes, resazurin fluorescence viability; inhibition, % at 10 µM; hit rate 9% among 200,000; AID 1063; in the data active means inhibition above about 50%;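 further: promastigotes grown with compound for 44 hours at 28 °C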
ROMK hit retest: human ROMK channel modulation, retest confirmation; shares compounds with ROMK mod; ROMK thallium flux, fluorescence ratio; active compounds read low; normalized thallium flux (F/F0 slope) at 10 µM; hit rate 54% among 3,000;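 active means Flux at 10 µM at least 3 SD below or above vehicle control mean in one or both replicates; inconclusive means no clear call, values can overlap the other calls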
* = called active by the depositor; ? = inconclusive; / = no result given.

SMILES | Insulin prom inh | p97 ATPase inh | bCat KO growth | HCT116 PTEN-null | ROMK mod | Lmaj promast | ROMK hit retest
O=[N+]([O-])c1ccc(-c2ccc(/C=N/Nc3nc(NCc4ccccc4)nc(N4CCOCC4)n3)o2)cc1 | -200.0 | 7.2 | / | / | -3.91* | 13.5 | 0.0635*
CCOc1ccccc1NC(=O)C(OC(=O)c1ccccc1O)c1ccccc1 (centres undefined) | -50.0 | -3.1 | 87.8 | 91.2 | 0.23 | 6.4 | /
Cc1cccc(NC(=O)CSc2nnc(NC(=O)c3ccc(S(=O)(=O)N4CCOCC4)cc3)s2)c1C | 0.0 | 5.2 | 87.1 | 92.5 | 0.469 | 86.7* | 0.0879
Cc1ccc(C2C(C(=O)c3cccs3)=C(O)C(=O)N2c2nnc(C)s2)cc1 (centres undefined) | / | 2.4 | / | / | -2.31 | -5.4 | 0.0518*
COc1cc(NC(=O)COc2ccc(-n3cnnn3)cc2)c(OC)cc1Cl | 39.5 | -2.5 | 111.2 | 104.0 | / | -1.5 | 0.0872
CCOC(=O)c1ccc(N2C(=O)c3n[nH]c(C)c3C2c2ccc(OC)c(OC)c2)cc1 (centres undefined) | 8.3 | 0.5 | 93.9 | 90.9 | / | 20.7 | 0.0875
O=C1C=C(c2ccccc2)C(=O)N1Nc1ccccc1 | -20.8 | 1.8 | 100.1 | 101.6 | -3.57* | -7.2 | 0.0606*
O=C(OCC(=O)N1CCCC1)c1ccc(S(=O)(=O)Nc2ccccc2)cc1 | / | 0.2 | / | / | -0.0497 | -3.7 | /
CC1=C/C(=C\C=C(C#N)C#N)N(C)c2ccccc21 | / | -1.2 | / | / | -3.99* | / | 0.0414*
C=CCSc1nc(N)c2c(C)c(C)sc2n1 | / | 0.0 | 89.1 | 86.8 | / | 13.2 | /
COc1ccc(CNC(=O)COC(=O)Cc2ccc(Cl)cc2Cl)cc1 | / | -0.1 | 91.1 | 87.5 | / | -6.3 | /
COc1ccc(C(=O)COC(=O)c2ccccc2NS(=O)(=O)c2ccc(O)c([N+](=O)[O-])c2)cc1 | / | -5.0 | / | / | / | / | 0.0806
COc1ccc(-n2nnc3c(=O)n(CC(=O)N4CCCc5ccccc54)cnc32)cc1 | / | 5.2 | / | / | / | 42.9 | /
CCC(C)Sc1nc2c(c(=O)[nH]c(=O)n2C)n1CC(O)COc1ccccc1C (centres undefined) | 15.0 | -1.8 | 81.8 | 81.7 | -3.47* | 1.5 | 0.0663*
COc1ccc(NS(=O)(=O)c2ccc(NS(C)(=O)=O)cc2)cc1 | -78.6 | -3.8 | 99.5 | 100.0 | -3.24* | 0.3 | 0.0831
CCCOc1ccc(/C=N\NC(=O)CCc2n[nH]c(=O)[nH]c2=O)cc1OC | 18.2 | -4.2 | / | / | 3.38* | -6.6 | 0.0894
Cc1ccc(N2C(=O)C3C4C=CC(CNC(=S)N5CCN(c6ccccc6)CC5)(O4)C3C2=O)cc1 (centres undefined) | / | 4.4 | / | / | -0.711 | -4.0 | /
O=C1c2ccccc2S(=O)(=O)c2cc(C(=O)N(c3ccccn3)c3ccccn3)ccc21 | / | 6.0 | 99.1 | 96.3 | / | -2.8 | /
Cc1cc(CSc2nc(C)cc(=O)[nH]2)c2ncccc2c1 | -16.7 | 6.1 | / | / | -11.3* | -6.1 | 0.0776
CCOC(=O)/C(=N\Nc1ccccc1)P(=O)(c1ccccc1)c1ccccc1 | / | -13.1 | / | / | / | / | /
Cc1cc(NC(=O)/C=C/C(=O)N(CC(=O)NC2CCCC2)c2cccc3ccccc23)no1 | -7.7 | 0.0 | / | / | -3.99* | 95.7* | 0.0562*
CCOc1cc(CNCc2cccs2)cc(Br)c1OC | / | 0.1 | 69.2 | 74.9 | -0.0811 | 3.2 | /
CCOC(=O)c1c(C)[nH]c(C2=NNC(=NC3CC3)SC2)c1C | / | 2.2 | / | / | 0.933 | 1.0 | /
NNC(=O)Nc1cccc(C(F)(F)F)c1 | / | -1.2 | / | / | / | -1.9 | /
O=C(N/N=C/c1sc(N2CCOCC2)nc1-c1ccccc1)c1ccccc1F | / | 3.4 | / | / | / | / | /
SMILES | Insulin prom inh | p97 ATPase inh | bCat KO growth | HCT116 PTEN-null | ROMK mod | Lmaj promast | ROMK hit retest
CNC(=O)c1c(NC(=O)c2ccc(S(=O)(=O)N3CCCc4ccccc43)cc2)sc2c1CCN(C)C2 | / | 9.8 | / | / | -1.9 | / | /
CC(Cc1ccccc1)NC(=O)c1cc([N+](=O)[O-])ccc1Cl (centres undefined) | / | -15.5 | / | / | / | / | /
CC(=O)NCC(=O)N(C)C(C(=O)Nc1ccc2c(c1)OCCO2)c1ccc(C)cc1 (centres undefined) | 0.0 | 0.0 | / | / | 0.488 | -7.8 | /
NS(=O)(=O)c1ccc(Nc2nc3ccccc3nc2NS(=O)(=O)c2cccc([N+](=O)[O-])c2)cc1 | / | 2.8 | / | / | 1.02 | -5.1 | /
Cc1ccc2c(c1)c1c3n2CCCNC3CCC1 (centres undefined) | / | 4.8 | 74.3 | 74.8 | -2.09* | 8.2 | 0.0604*
CC(C)CCNC(=O)C(CC(C)C)N(Cc1ccc2c(c1)OCO2)C(=O)c1snc(C(N)=O)c1N (centres undefined) | / | 2.6 | / | / | / | 92.3* | ?
CC1(C)CC(=O)C2=C(C1)OC(N)=C(C#N)C2CCc1ccccc1 (centres undefined) | 5.6 | -0.2 | 93.2 | 97.4 | -5.07* | 3.7 | 0.0718
COC(=O)C1=C(N)Oc2cc(C)n(Cc3cccnc3)c(=O)c2C1c1cccc(OC)c1OC (centres undefined) | / | 7.4 | 96.3 | 96.5 | / | -5.4 | /
Cc1cc(N2CCOCC2)ccc1/C=C1\NC(=O)N(CC(=O)Nc2ccccc2C)C1=O | 1.4 | 3.9 | 92.5 | 95.8 | 0.745* | -0.6 | ?
CCn1c(O)c(N=NC(=O)c2ccc(CSc3nncn3C)cc2)c2ccccc21 | -17.6 | 1.8 | 91.8 | 90.8 | -3.43* | 30.3 | 0.0717
CCS(=O)(=O)c1ccc(O)c(NC(=O)Nc2ccc(C(C)(C)C)cc2)c1 | / | 1.5 | / | / | -2.5* | / | 0.0796
COc1ccc(Cn2c(O)c(/C=N/NC(=O)c3cccnc3)c3ccccc3c2=O)cc1 | / | 8.1 | / | / | -5.5* | 2.0 | 0.0316*
CCc1nnc(NC(=O)[C@@H](NC(=O)c2cc(OC)cc(OC)c2)C(C)C)s1 | / | -2.4 | / | / | 0.859 | 2.2 | /
CC1(C)CC(NC(=O)c2ccccn2)CC(C)(C)N1O | / | -7.7 | / | / | 0.493 | -1.5 | /
CCCCc1noc(-c2c(-c3ccccc3Cl)noc2C)n1 | / | 0.4 | / | / | / | 12.1 | /
COc1ccc(S(=O)(=O)NC(C)C(=O)O)cc1 (centres undefined) | -2.9 | 5.1 | 92.5 | 99.3 | 1.03* | -2.4 | 0.0736
CCOCc1cc(=O)[nH]c(SC)n1 | / | 8.1 | / | / | / | / | /
CCOC(=O)N1CCC(Nc2c(N3CCN(c4cc(Cl)ccc4C)CC3)c(=O)c2=O)CC1 | / | -1.3 | 63.0 | 59.0 | / | 11.6 | /
c1ccc(Nc2nc(N3CCNCC3)nc(N3CCOCC3)n2)cc1 | -18.8 | 4.3 | 73.3 | 69.3 | -2.11 | 3.0 | /
O=C(Cn1nc(CNc2ccc(Cl)cc2)[n+]2c1CCCCC2)c1ccc(Br)cc1 | -42.9 | 7.2 | 72.1 | 63.2 | -3.72* | 59.1* | 0.0533*
O=C(CCCN1C(=O)C2CCCCN2C1=O)N1CCN(c2ccc([N+](=O)[O-])cc2)CC1 (centres undefined) | / | 3.6 | 83.8 | 91.6 | 0.171 | -2.9 | /
COc1cccc(/C=N/NC(=O)c2cc3c(OC)cccc3[nH]2)c1OC | -56.2 | 5.2 | 95.3 | 97.9 | / | 1.1 | 0.0703
Cc1ccnc(NC(=O)CCC(=O)N(CC(=O)NC2CCCCC2)C2CCCC2)c1 | / | 1.2 | / | / | -0.649 | / | /
CCOC(=O)C(=CNc1ccccc1N1CCOCC1)C(=O)OCC | / | -1.5 | / | / | / | / | 0.0643*
Cc1ccc(Cl)cc1NC(=S)N(CCN(C)C)C(C)c1ccccn1 (centres undefined) | -50.0 | 0.8 | / | / | 0.179 | 16.9 | /
O=Cc1ccc(-c2ccccc2OC(F)(F)F)o1 | -10.0 | -2.9 | 99.1 | 103.9 | 3.84* | 1.9 | 0.11*
Cc1cc(C)n(CCNC(=O)CC2C(=O)NCCN2CC2CCCCC2)n1 (centres undefined) | / | 5.1 | / | / | -0.134 | -7.2 | /

Screening data from PubChem BioAssay.
